High-throughput results: PubChem, The Scripps Research Institute Molecular Screening Center
TEAD-YAP inh = TEAD-YAP interaction inhibition. HEK-TIYL cells, TEAD-Gal4/YAP UAS-luciferase luminescence. inhibition, % at 9.12 µM. 640,000 compounds, 1.4% hits. AID 1259422; in the data active means inhibition above about 32%;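 further: 0% = median of test compound wells and 100% = reference inhibitor wells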
FBW7 act = activators of human E3 ligase FBW7; 650,000 compounds, 0.13% hits; AlphaScreen FBW7–phospho-cyclin E peptide binding, activator screen; normalized activity (activation), % at 26.1 µM; Q969H0; in the data active means normalized activity above about 1.9%;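 further: purified mutant Fbw7 with reduced substrate affinity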
MITF inh = inhibitors of human MITF | O75030 | 650,000 compounds, 0.91% hits | inhibition, % at 2.6 µM | AlphaScreen MITF homodimerization, bead proximity signal; in the data active means inhibition above about 50%;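 further: 0% = vehicle wells with protein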
GPR151 ag = activates the human receptor GPR151. Q8TDV0. PathHunter beta-arrestin GPR151 cells, luminescence. activation, % at 11.2 µM. 650,000 compounds, 1% hits; in the data active means activation above about 4.9%;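 further: 0% = median of compound wells and 100% = cells with positive control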
GPR151 confirm = human GPR151 activation, confirmation screen. shares compounds with GPR151 ag. GPR151 PathHunter beta-arrestin cells, luminescence, 90 min; % of EA-reagent control over plate median. activation, % at 11.2 µM. 6,700 tested, under 10 active;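 active means mean percent activation across replicates above the confirmation screen cutoff of 4.91%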
GPR119 counter = GPR119 activation, counter-screen for GPR151 activators | shares compounds with GPR151 ag | GPR119 PathHunter beta-arrestin cells, luminescence, 90 min; 0 = compound-well median, 100 = enzyme-acceptor control | activation, % at 11.2 µM | 6,700 compounds, 0.3% hits | AID 1508611;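 active means mean percent activation in the counterscreen above 29.09%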;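 further: counterscreen on off-target GPR119 to flag nonselective hits from the GPR151 activator screen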
Target sequence (Q8TDV5 whole entry, looked up): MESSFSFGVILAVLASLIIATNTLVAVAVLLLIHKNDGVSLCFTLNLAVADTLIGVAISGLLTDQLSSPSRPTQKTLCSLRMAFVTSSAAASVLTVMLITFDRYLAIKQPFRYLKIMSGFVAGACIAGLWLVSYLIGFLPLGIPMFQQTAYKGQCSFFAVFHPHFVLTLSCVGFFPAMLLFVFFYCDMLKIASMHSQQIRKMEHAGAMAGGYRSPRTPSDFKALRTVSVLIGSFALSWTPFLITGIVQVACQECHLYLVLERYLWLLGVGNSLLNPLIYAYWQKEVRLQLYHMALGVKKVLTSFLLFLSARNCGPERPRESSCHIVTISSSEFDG
Starred values were filed as active, the others as inactive; ! = a repeat was not active. Only some compounds are listed: those with a hit (about 3.4% of all), similar ones and a draw of the others.

COc1ccc(NC(=O)c2ccc(F)c(S(=O)(=O)N3CCc4ccccc43)c2)cc1 was read as TEAD-YAP inh -3, FBW7 act 0, MITF inh 6 and GPR151 ag -2.
For CCCCOCC(O)Cn1c2ccccc2c2ccccc21 (centres undefined) the results were TEAD-YAP inh -6, FBW7 act 0, MITF inh 6 and GPR151 ag -2.
Screening CCOc1ccc(C(=O)c2c(N)c(C(=O)Nc3ccccc3C)c3ccccn23)cc1 returned TEAD-YAP inh -3, FBW7 act 0, MITF inh 5 and GPR151 ag 0.
O=C(Nc1noc2ccccc12)c1ccco1 was read as TEAD-YAP inh -21, FBW7 act 0, MITF inh 17 and GPR151 ag -5.
`CCOC(=O)c1c(NC(=O)C(C)Sc2nnc(CNC(=O)c3ccco3)n2-c2ccccc2OC)sc2c1CCC2` (centres undefined) gave TEAD-YAP inh 5, FBW7 act 0, MITF inh -6 and GPR151 ag 2.
CC(=O)c1ccc(-c2ccc(/C=c3\sc4nc(=O)c(C)nn4c3=O)o2)cc1 was read as TEAD-YAP inh -2, FBW7 act 0, MITF inh 7 and GPR151 ag 0.
For COc1ccccc1NCC(=O)N/N=C/c1cc(Br)ccc1O the results were TEAD-YAP inh 24, FBW7 act 0, MITF inh 15, GPR151 ag 9.8*, GPR151 confirm 0 and GPR119 counter -18.
For CCSC1=C(C#N)C(c2ccc(O)cc2)CC(=O)N1 (centres undefined) the results were TEAD-YAP inh -4, FBW7 act 0, MITF inh -1, GPR151 ag 6.2*, GPR151 confirm 0 and GPR119 counter 1.
`Cc1ccc(-n2nc3c(c2NC(=O)c2cccc(F)c2)CS(=O)C3)c(C)c1` (centres undefined) gave TEAD-YAP inh -10, FBW7 act 0, MITF inh 0, GPR151 ag 5.9*, GPR151 confirm 2 and GPR119 counter 2.
For Cc1cc2ccccc2c(=O)n1CC(=O)N1CCN(c2ccccn2)CC1 the results were TEAD-YAP inh 10, FBW7 act 0, MITF inh -2, GPR151 ag 7.2*, GPR151 confirm 0 and GPR119 counter -9.
For COCCNC(=O)c1c(N)n(CCc2ccc(OC)c(OC)c2)c2nc3ccccc3nc12 the results were TEAD-YAP inh 10, FBW7 act 1, MITF inh 8, GPR151 ag 10*, GPR151 confirm 1 and GPR119 counter -1.
`O=C(c1nc2sccn2c1CNCCc1cccnc1)N1CCCC1` gave TEAD-YAP inh 7, FBW7 act 0, MITF inh 0, GPR151 ag 12*, GPR151 confirm 0 and GPR119 counter 7.
`O=C(O)c1ccc2c(=O)[nH]c(CSc3nnc(Nc4ccccc4)s3)nc2c1` gave TEAD-YAP inh 8, FBW7 act 0, MITF inh 23, GPR151 ag 8.4*, GPR151 confirm 1 and GPR119 counter 6.
`COc1cccc(N2CCN(Cc3ccco3)CC2)c1` gave TEAD-YAP inh -6, FBW7 act 0, MITF inh 23 and GPR151 ag -1.
`COc1cc(NC(=O)c2ccc(-c3ccc(C(=O)NC4CC4)cc3)s2)cc(OC)c1OC` gave TEAD-YAP inh 43*, FBW7 act 0, MITF inh 7, GPR151 ag 5.3*, GPR151 confirm 1 and GPR119 counter 4.
For Cc1nc(N)n(N)c(=O)c1CCCN1C(=O)c2ccccc2C1=O the results were TEAD-YAP inh -61, FBW7 act 0, MITF inh 2 and GPR151 ag -2.
Cc1cc(C)nc(N2CCC(C(=O)Nc3ccccc3Br)CC2)n1 was read as TEAD-YAP inh 2, FBW7 act 0, MITF inh 6 and GPR151 ag 0.
`CCOC(=O)COc1ccc(S(=O)(=O)NC(C)CC)cc1` (centres undefined) gave TEAD-YAP inh 4, FBW7 act 0, MITF inh -4, GPR151 ag 5.3*, GPR151 confirm 0 and GPR119 counter 9.
Screening CC(=O)NC1C(Oc2cc(C)ccc2C)OC2COC(C)(C)OC2C1O (centres undefined) returned TEAD-YAP inh -4, FBW7 act 0, MITF inh 4, GPR151 ag 13*, GPR151 confirm 1 and GPR119 counter 7.
